Where “and” joins values, the source holds several entries; their conditions need not be identical. Equal entries are not always repeated. Out of some 5,500 compounds screened, about 2,000 (36%) were called active. Roughly 18% stayed inconclusive and do not appear here. No stated cut-off is given here; in the data, active means normalized growth mostly below about 0.91 (no sharp cut-off); inconclusive means no clear call, values can overlap the other calls; inactive means mostly above about 0.92. The list shows a part of the results.
Assay: chemical genetic growth profiling, strain panel (AID 1159580);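 further: tested at 20 µM; growth read once vehicle control cultures reached saturation at 30 °C; 1 = growth at the plate median or of vehicle wells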
Settings: S. cerevisiae deletion strains, growth OD

Measured: normalized growth

CC[C@@H](CO)NC(=O)[C@@H]1C=C2c3cccc4[nH]cc(c34)C[C@H]2N(C)C1
inactive: locus YAL013W, strain DEP1, stronger effect = lower value 0.989 | locus YAL021C, strain ccr4, stronger effect = lower value 1 | locus YAL026C, strain drs2, stronger effect = lower value 0.996 | locus YAL030W, strain snc1, stronger effect = lower value 0.997 | locus YBL061C, strain skt5, stronger effect = lower value 0.999 | locus YBR009C, strain hhf1, stronger effect = lower value 0.992 | locus YBR021W, strain FUR4, stronger effect = lower value 1 | locus YBR023C, strain chs3, stronger effect = lower value 0.997 | locus YBR171W, strain sec66, stronger effect = lower value 0.998 | locus YBR229C, strain ROT2, stronger effect = lower value 0.99 | locus YBR231C, strain swc5, stronger effect = lower value 0.988 | locus YBR279W, strain paf1, stronger effect = lower value 0.996 | locus YCL011C, strain gbp2, stronger effect = lower value 1 | locus YCL016C, strain dcc1, stronger effect = lower value 0.994 | locus YCL029C, strain bik1, stronger effect = lower value 0.984 | locus YCL069W, strain vba3, stronger effect = lower value 1 | locus YCR088W, strain abp1, stronger effect = lower value 0.998 | locus YDL005C, strain med2, stronger effect = lower value 1 | locus YDL035C, strain GPR1, stronger effect = lower value 1 | locus YDL040C, strain nat1, stronger effect = lower value 0.997 | locus YDL074C, strain BRE1, stronger effect = lower value 1.02 | locus YDL101C, strain DUN1, stronger effect = lower value 0.993 | locus YDL134C, strain PPH21, stronger effect = lower value 0.98 | locus YDL185W, strain tfp1, stronger effect = lower value 0.981 | locus YDL192W, strain arf1, stronger effect = lower value 0.988 | locus YDR001C, strain nth1, stronger effect = lower value 0.998 | locus YDR069C, strain doa4, stronger effect = lower value 0.995 | locus YDR101C, strain arx1, stronger effect = lower value 0.995 | locus YDR137W, strain rgp1, stronger effect = lower value 0.995 | locus YDR150W, strain NUM1, stronger effect = lower value 1 | locus YDR159W, strain sac3, stronger effect = lower value 0.992 | locus YDR162C, strain NBP2, stronger effect = lower value 1.02 | locus YDR195W, strain ref2 0.942 | locus YDR297W, strain sur2, stronger effect = lower value 0.994 | locus YDR318W, strain mcm21, stronger effect = lower value 0.982 | locus YDR334W, strain swr1, stronger effect = lower value 1 | locus YDR335W, strain msn5, stronger effect = lower value 0.999 | locus YDR388W, stronger effect = lower value 0.99 | locus YDR392W, strain spt3, stronger effect = lower value 0.995 | locus YDR502C, strain sam2, stronger effect = lower value 1 | locus YEL003W, strain gim4, stronger effect = lower value 0.998 | locus YEL037C, strain rad23, stronger effect = lower value 1 | locus YEL061C, strain CIN8 (second series), stronger effect = lower value 1 | locus YEL061C, strain CIN8, stronger effect = lower value 0.998 | locus YER015W, strain faa2, stronger effect = lower value 0.99 | locus YER016W, strain bim1, stronger effect = lower value 0.993 | locus YER110C, stronger effect = lower value 0.977 | locus YER111C, strain swi4, stronger effect = lower value 1 | locus YER155C, strain BEM2 (second series), stronger effect = lower value 0.961 | locus YER155C, strain BEM2, stronger effect = lower value 1 | locus YER167W, strain BCK2, stronger effect = lower value 0.974 | locus YFR010W, strain ubp6, stronger effect = lower value 0.985 | locus YGL078C, strain dbp3, stronger effect = lower value 0.998 | locus YGL086W, strain mad1, stronger effect = lower value 0.959 | locus YGL167C, strain pmr1, stronger effect = lower value 1.01 | locus YGL173C, strain kem1, stronger effect = lower value 0.995 | locus YGL227W, strain vid30, stronger effect = lower value 0.991 | locus YGL240W, strain doc1, stronger effect = lower value 0.981 | locus YGL248W, strain PDE1, stronger effect = lower value 0.986 | locus YGL253W, strain hxk2, stronger effect = lower value 1.01 | locus YGR078C, strain PAC10, stronger effect = lower value 0.994 | locus YGR135W, strain pre9, stronger effect = lower value 0.958 | locus YGR229C, strain SMI1, stronger effect = lower value 0.961 | locus YGR252W, strain gcn5, stronger effect = lower value 0.949 | locus YHR013C, strain ard1, stronger effect = lower value 1.02 | locus YHR027C, strain rpn1, stronger effect = lower value 1 | locus YHR030C, strain SLT2, stronger effect = lower value 0.99 and 1.07 | locus YHR079C, strain IRE1 (second series), stronger effect = lower value 0.991 | locus YHR079C, strain IRE1, stronger effect = lower value 1.07 | locus YHR094C, strain hxt1, stronger effect = lower value 0.985 | locus YHR129C, strain ARP1, stronger effect = lower value 0.989 | locus YHR142W, strain chs7, stronger effect = lower value 1.01 | locus YHR200W, strain rpn10, stronger effect = lower value 0.978 | locus YIL066C, strain RNR3, stronger effect = lower value 0.983 | locus YIL073C, strain SPO22, stronger effect = lower value 0.945 | locus YIL125W, strain kgd1, stronger effect = lower value 0.998 | locus YIR030C, strain dcg1, stronger effect = lower value 0.991 | locus YJL092W, strain hpr5, stronger effect = lower value 0.995 | locus YJL095W, strain BCK1 (second series), stronger effect = lower value 0.995 | locus YJL095W, strain BCK1, stronger effect = lower value 0.981 and 1.04 | locus YJL115W, strain asf1, stronger effect = lower value 0.995 | locus YJL129C, strain trk1, stronger effect = lower value 0.999 | locus YJL134W, strain LCB3, stronger effect = lower value 0.992 | locus YJL154C, strain vps35, stronger effect = lower value 0.998 | locus YJL164C, strain tpk1, stronger effect = lower value 0.991 | locus YJL166W, strain qcr8, stronger effect = lower value 0.947 | locus YJL168C, strain set2, stronger effect = lower value 0.984 | locus YJL187C, strain SWE1 (second series), stronger effect = lower value 0.996 | locus YJR043C, strain POL32, stronger effect = lower value 0.975 | locus YJR066W, strain TOR1, stronger effect = lower value 0.999 | locus YJR075W, strain HOC1, stronger effect = lower value 1.02

Reference: PubChem BioAssay AID1159580 (chemical genetic matrix, 2015)
